Shown is part of a subset that was picked to be rich in hits.
HT1080-NT tox – kills 2HG-producing HT-1080-NT fibrosarcoma cells; HT-1080-NT fibrosarcoma viability, CellTiter-Glo ATP luminescence, 48 h; Potency, µM (doses to about 46.1 µM), actives largely listed as cytotoxic; 1.6% of 360,000 active;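 further: NT is the 2HG producing partner of a matched IDH1 knockdown line; nearly all actives have a fitted effect of over 55% in size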
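Compounds were tested in concentration-response format on HT-1080-NT cells for 48 hours at 37 degrees C. Cell viability came from CellTiter-Glo luminescence; curves were classified by r2, response magnitude and activity.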
IL-1B inflam inh – blocks inflammasome-driven IL-1 beta release; THP-1 LPS/ATP IL-1B secretion, AlphaLISA, 16 h; stronger effect = lower value; activity change, % at 57.5 µM; 4.7% of 360,000 active; AID 743279; in the data active means activity change below about -50%; inconclusive means mostly about -30% to -49%
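THP-1 cells pretreated 1 hr with compounds (up to 57.5 uM final), then stimulated with LPS (250 ng/mL final) plus ATP (1.25 mM final); secreted IL-1B measured by AlphaLISA after 16 hr, decreased signal indicating inhibition.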
TDP1 cell noCPT – qHTS for Inhibitors of human tyrosyl-DNA phosphodiesterase 1 (TDP1): qHTS in cells in absence of CPT; AID 686978, 2013; 15% of 420,000 active; DT40 Tdp1-/- hTDP1 cells, no CPT, ATP luminescence, 48 h; Potency, µM (titrated, usually from 46.2 µM), actives largely listed as inhibitors; further: nearly all actives have a fitted effect of over 55% in size
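Growth kinetics read by CellTiter-Glo luminescence after ≥48 hr at 37 °C. Cells: DT40 Tdp1-/- stably carrying human TDP1, 400 per well, compound exposure in the absence of CPT (DMSO vehicle).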
HT1080 IDH1KD tx – kills HT-1080 cells with IDH1 knockdown | HT-1080 IDH1 knockdown viability, ATP luminescence, 48 h | Potency, µM (top dose mostly 46.1 µM), most hits filed as cytotoxic | 2% of 360,000 active | AID 686971
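In this qHTS, HT-1080 cells depleted of IDH1 are exposed for 48 h at 37 °C to compound titrations. Toxicity is scored from CellTiter-Glo luminescence, with DMSO as full viability and medium alone as none.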
ALOX12 inh – ALOX12 (human) lipoxygenase inhibition. Potency, µM (series often up to 108 µM), hits mostly inhibitors. purified 12hLO, xylenol orange hydroperoxide absorbance. 1.1% of 580,000 active. P18054
Target sequence (P18054 whole entry, looked up): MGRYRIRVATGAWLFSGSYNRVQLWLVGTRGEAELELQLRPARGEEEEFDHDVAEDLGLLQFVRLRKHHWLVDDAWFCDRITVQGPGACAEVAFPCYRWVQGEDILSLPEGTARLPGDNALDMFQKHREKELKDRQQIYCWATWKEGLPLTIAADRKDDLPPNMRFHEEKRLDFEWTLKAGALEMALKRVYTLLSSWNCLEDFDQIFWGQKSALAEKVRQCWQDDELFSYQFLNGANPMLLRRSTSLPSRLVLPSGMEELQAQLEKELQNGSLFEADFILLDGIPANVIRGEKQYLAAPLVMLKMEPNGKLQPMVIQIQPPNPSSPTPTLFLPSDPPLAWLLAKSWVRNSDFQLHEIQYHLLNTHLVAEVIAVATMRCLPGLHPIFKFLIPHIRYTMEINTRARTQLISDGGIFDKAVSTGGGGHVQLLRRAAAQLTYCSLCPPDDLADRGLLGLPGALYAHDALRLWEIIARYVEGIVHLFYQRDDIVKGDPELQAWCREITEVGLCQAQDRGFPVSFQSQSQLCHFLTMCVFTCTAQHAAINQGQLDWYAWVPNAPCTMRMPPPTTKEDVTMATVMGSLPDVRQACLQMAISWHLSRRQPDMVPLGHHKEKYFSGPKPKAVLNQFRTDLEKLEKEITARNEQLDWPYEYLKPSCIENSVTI
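Hydroperoxide product was detected by ferrous iron/xylenol orange as the 573 to 405 nm absorbance ratio. Arachidonic acid at 40 uM (final) was turned over for 30 min at room temperature by 150 nM human 12hLO, pH 7.0 Hepes buffer, after 15 min compound preincubation.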
DT40 TDP1 CPT – growth inhibition of DT40 Tdp1-/-;hTDP1 cells with camptothecin (screen for TDP1 inhibitors); 12% of 420,000 active; AID 686979; Potency, µM (highest dose often 46.2 µM), usual class: inhibitors; chicken DT40 Tdp1-/-;hTDP1 cells + 20 nM CPT, ATP luminescence, 48 h; further: nearly all actives have a fitted effect of over 55% in size
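Chicken DT40 Tdp1-/- cells complemented with human TDP1, 400 cells/well, exposed to compounds plus 20 nM camptothecin for at least 48 h at 37 C; viability read as ATP content by CellTiter-Glo luminescence.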
Hits are given with their value; n = inactive; u = inconclusive; x = no result given; ! = repeats disagree. Unless noted, the call rests on the fitted dose curve; in most records, active means well fitted curve in the direction sought with a large enough effect; inconclusive means small, poorly fitted or top-dose-only effect, or another doubt; inactive means no such curve, though single readings can be large; an effect the other way counts as inactive or inconclusive.

SMILES	HT1080-NT tox	IL-1B inflam inh	TDP1 cell noCPT	HT1080 IDH1KD tx	ALOX12 inh	DT40 TDP1 CPT
CCOC(=O)C1=C(CSc2nc3ccccc3s2)NC(=O)NC1c1cc(C)ccc1C (configuration not stated)	u	u	23.1µM	n	n	u
CCc1cccc2c(C(C)=O)cn(CC(=O)NC3CC3)c12	x	x	x	x	31.6µM	x
CN1CCN(NC(=O)c2cccc(Cl)c2)CC1	x	x	x	x	n	x
Cc1cc(C)cc(OCCn2c(C3CC(=O)N(c4ccccc4Cl)C3)nc3ccccc32)c1 (configuration not stated)	x	x	21µM	x	n	u
Cc1noc(C)c1C(=O)NCc1ccnc(OC2CCCC2)c1	x	x	x	x	n	x
CCN1CCS/C1=C/C=C/C1=[N+](CC)CCS1	x	n	0.15µM	x	x	0.18µM
CC(=O)N1c2ccc(S(=O)(=O)N3CCC(C(=O)Nc4cccc(Cl)c4C)CC3)cc2CC1C (configuration not stated)	x	x	23.1µM	x	n	14.6µM
CC(SC1=Nc2ccccc2C2CC=NN12)C(=O)NC1(C#N)CCCCC1 (configuration not stated)	n	n	23.1µM	n	n	11.6µM
COc1cc2ncnc(NCc3ccccc3F)c2cc1OC	n	n	u	n	n	u
Cc1ccc(C(=O)C(C)OC(=O)Cc2n[nH]c(=O)c3ccccc23)cc1 (configuration not stated)	n	n	18.4µM	n	u	11.6µM
COc1ccc(C2C(C#N)=C(N)Oc3cc(O)ccc32)cc1 (configuration not stated)	n	u	n	n	u	n
Cc1ccc(COc2ccc(C=O)cc2)cc1	x	x	x	x	n	x
CCC(C)c1ccccc1OCCCN(C)Cc1ccccc1 (configuration not stated)	n	n	u	u	u	u
COc1cccc(NC(=O)CN(C)C(=O)/C=C/c2ccc(S(=O)(=O)N3CCCCCC3)cc2)c1	n	n	18.4µM	u	n	u
CC1(C)C/C(=N\NC(=S)Nc2ccccc2F)c2cc(O)ccc2O1	u	-79	4.1µM	u	u	u
CNC(=O)COc1ccccc1C(=O)Nc1ccccc1	x	x	n	x	x	n
CC(C)(C)c1nnc(NC(=O)CCS(=O)(=O)c2ccccc2)s1	n	-103	23µM	u	n	7.3µM
CN(CCOc1ccccc1)C(=O)c1ccc(OC2CCN(C(=O)C3CC3)CC2)cc1	u	n	18.4µM	n	n	u
CC1CCN(CCCNC(=O)c2cc3c(=O)n(C)c4ccccc4c3n2C)CC1	n	-66	33µM	n	n	23µM
Cc1ccc(CNC(=O)N(C)CC2CCOCC2)cc1	x	x	x	x	n	x
O=C(CCNC(=O)C1CCN(S(=O)(=O)c2ccccc2)CC1)NCc1ccc(Cl)cc1Cl	n	n	u	n	n	21µM
Cc1ccc(NC(=O)C(=O)NCCc2csc(-c3ccc(C(F)(F)F)cc3)n2)cc1C	x	x	x	x	n	x
CC1(C)Cc2c(c(N3CCOCC3)nc3sc(C(N)=O)c(N)c23)CO1	n	n	u	n	n	n
Cc1occc1C(=O)N1CC[C@@H]2CN(S(C)(=O)=O)[C@@H]2C1	x	x	x	x	n	x
COC(=O)c1ccc(/C=C2\SC(=S)N(CCCC(=O)NCCCN3CCOCC3)C2=O)cc1	u	n	23.1µM	u	u	u
SMILES	HT1080-NT tox	IL-1B inflam inh	TDP1 cell noCPT	HT1080 IDH1KD tx	ALOX12 inh	DT40 TDP1 CPT
Cn1c([C@H]2CCN(Cc3cnc4ccccc4c3)C2)nc2ccccc21	x	x	x	x	n	x
O=c1[nH]c(/C=C/c2ccccc2Cl)nc2ccccc12	n	n	u	n	u	16µM
O=C(NCc1ccc(F)cc1)C1CCN(S(=O)(=O)c2cccc3nonc23)CC1	n	n	n	n	n	n
Cc1nc2c(-c3ccccc3)c(C)[nH]n2c(=O)c1Cc1ccc(C(C)C)cc1	x	x	2.3µM	x	n	2.6µM
Cc1ccc(-c2nc3scc(CCNS(=O)(=O)c4ccc(F)c(C)c4)n3n2)cc1	x	x	21µM	x	n	u
COc1cccc(Nc2nc(NCC(C)C)nc3c2cnn3-c2ccccc2)c1	x	x	x	x	n	x
COC(=O)C1=C(C)N(Cc2ccccc2C(F)(F)F)C(=NCc2ccc3c(c2)OCO3)NC1c1cccc(C(F)(F)F)c1 (configuration not stated)	x	x	x	x	n	x
O=C(NC12CC3CC(CC(C3)C1)C2)c1ccc(-c2ccc(Br)cc2)o1	n	u	16µM	u	n	23µM
CCOC(=O)C1=C(C)N=c2s/c(=C\c3ccc(C(=O)O)cc3)c(=O)n2C1c1ccc(F)cc1 (configuration not stated)	n	n	n	n	u	n
Cc1ccc(CCNC(=O)CN(C)S(=O)(=O)c2ccc3c(c2)n(C)c(=O)c(=O)n3C)cc1	n	n	n	n	n	n
CCN(CC)c1ccc(NC(=O)c2cnn3c(C(F)F)cc(-c4ccccc4)nc23)cc1	x	x	13µM	x	u	u
COc1ccc(NC(=O)C(C)n2nc(C(=O)O)c3ccccc3c2=O)cc1 (configuration not stated)	x	x	x	x	n	x
CC(C)N1C(=O)S/C(=C/c2cccnc2)C1=O	n	n	n	n	n	n
CC(C1CC1)N(CC(F)(F)F)C(=O)CN(C)CC(=O)NCc1ccco1 (configuration not stated)	x	x	x	x	n	x
Cc1cc(C(=O)N2CCC(Oc3cccnc3)C2)n(C)n1 (configuration not stated)	x	x	x	x	n	x
COc1ccc(Cc2cc(NCc3ccccc3)c3ncn(C(C)C)c3c2)cc1	u	n	20.6µM	n	n	u
CC(/C=C/C=C/c1ccccc1)=N/NC(=O)C(O)c1ccccc1 (configuration not stated)	n	n	18µM	n	n	n
Cc1cc(/C=C2\SC(=O)N(C)C2=O)c(C)n1-c1ccc(O)cc1	n	n	20.6µM	n	u	u
COC(=O)c1sccc1NC(=O)Nc1ccccc1Cl	n	n	n	n	n	n
CN(C)CCCN(C(=O)c1ccc(S(=O)(=O)N2CCCC2)cc1)c1nc2ccc(Br)cc2s1	20.6µM	-52.2	20.6µM	23.1µM	n	23.1µM
COc1cccc(C(=O)N2CCC3(CC2)NC(=O)N(c2ccccc2)N3)c1	x	x	x	x	6.3µM	x
COc1ccc2oc(C(=O)Nc3nc(-c4ccccn4)cs3)c(C)c2c1	n	n	5.8µM	u	n	5.8µM
CCOc1cccc(NC(=O)c2cccc(C)c2)c1	x	x	x	x	n	x
O=C1NCCCCCN(Cc2cccc(F)c2)[C@H]2CCC[C@@H]12	x	x	x	x	n	x

From PubChem BioAssay
